Only some compounds are listed: those with a hit (about 3.9% of all), similar ones and a draw of the others.
Anthrax LF prot = Bacillus anthracis LF protease inhibitors, primary screen, biochemical, multiplex microsphere, MLPCN library; multiplex microsphere protease cleavage assay; Lethal factor (Bacillus anthracis), P15917; 360,000 compounds, 0.12% hits; inhibition, % at 10 µM; note: plate controls were buffer without enzyme for full effect and enzyme alone for no effect
CCHF vOTU inh = CCHFV vOTU protease inhibitors, primary screen, biochemical, Pep-AMC substrate, fluorescence. 370,000 compounds, 0.55% hits. inhibition, % at 11.5 µM. Crimean-Congo hemorrhagic fever virus L polyprotein viral ovarian tumor (vOTU) protease …; in the data active = inhibition above about 30%; note: 0% = vehicle wells with enzyme and 100% = no enzyme wells
BoNT F protease = BoNT/F light chain protease inhibitors, primary screen, biochemical, flow cytometry, MLPCN library; Multiplex microsphere protease cleavage assay; Botulinum neurotoxin type F light chain protease (Clostridium botulinum); inhibition, % at 10 µM; 360,000 compounds, 0.22% hits; in the data active = inhibition above about 35%, passing the limit was not always enough; inconclusive = no clear call, values can overlap the other calls; note: plate controls were buffer without enzyme for full effect and enzyme alone for no effect
3CLpro inhibitor = SARS-CoV 3CLpro protease inhibitors, primary screen, biochemical, quenched FRET; 290,000 compounds, 0.14% hits; AID 1706, 2009; recombinant SARS-CoV 3CLpro, quenched FRET peptide cleavage; Replicase polyprotein 1ab (Severe acute respiratory syndrome coronavirus), P0C6X7; inhibition, % at 6 µM; in the data active = inhibition above about 12%
BoNT A protease = BoNT/A light chain protease inhibitors, primary screen, biochemical, flow cytometry, MLPCN library | AID 588499, 2011 | Botulinum neurotoxin type A light chain protease (Clostridium botulinum A str. ATCC 3502) | 360,000 compounds, 0.17% hits | multiplex microsphere protease substrate cleavage | inhibition, % at 10 µM; note: plate controls were buffer without enzyme for full effect and enzyme alone for no effect
Bead autofluor = compound fluorescence in toxin protease inhibitor counterscreen | AID 624483 | 360,000 compounds, 3.1% hits | compound autofluorescence counterscreen, microsphere flow cytometry; active compounds read high | fluorescence intensity (test concentration not listed); in the data active = fluorescence intensity above about 16000; inconclusive = no clear call, values can overlap the other calls
An asterisk follows results filed as active; ? = inconclusive; . = no result given. Cut-off read from the data, not from the text of the source, unless noted: active = inhibition above about 30%; inconclusive = no clear call, values can overlap the other calls; inactive = below that.

SMILES | Anthrax LF prot | CCHF vOTU inh | BoNT F protease | 3CLpro inhibitor | BoNT A protease | Bead autofluor
COc1ccc(C)cc1NC(=O)CSc1nnc(-c2ccco2)n1Cc1ccco1 | 0.2 | 0.3 | -4.8 | -2.5 | -1.8 | 17132*
CN(C)CCNc1nc(-c2ccco2)c2c(c1C#N)CC(C)(C)OC2 | 1.8 | -25.5 | -0.9 | 1.0 | -2.1 | 24132*
CCOC(=O)N/N=C\c1ccc(-c2cccc(C(F)(F)F)c2)o1 | -0.8 | 18.9 | -4.6 | 1.2 | -0.4 | 2651
CN1C(=O)c2cc(NC(=O)C3CCCCC3)ccc2OC[C@H]2O[C@@H](CC(=O)NC3CCCC3)CC[C@H]21 | . | 0.8 | . | . | . | .
COCCCNC(=O)CN1C(=O)c2cccc3cccc1c23 | 5.3 | -0.9 | 23.5 | -6.3 | 0.7 | 3132
O=C(Nc1ccc(C(=O)N2CCCC2)cc1)c1ccccc1F | -3.0 | . | -2.3 | 0.2 | -2.6 | 16849*
COc1ccc(C=NNC(=O)c2cc(-c3ccc(C)c(C)c3)n[nH]2)cc1OCc1ccccc1 | . | 10.1 | . | . | . | .
CCCCSC1=NN1c1nc(N)nc(C)c1CC | -2.4 | 8.0 | 6.8 | 4.0 | 2.9 | 22245*
CN1[C@H](Cc2ccccc2)COc2cccc(N3CCCC3)c2S1(=O)=O | . | 4.3 | . | . | . | .
C=CCn1c(-c2cccn(Cc3ccccc3)c2=O)n[nH]c1=S | -3.3 | 3.6 | -5.9 | 3.2 | -6.1 | 21465*
COc1cccc(Oc2nnnn2-c2ccccc2)c1 | -10.8 | 11.9 | -6.0 | 3.7 | -0.8 | 9159
C[C@H](CO)N1C[C@H](C)[C@@H](CN(C)S(C)(=O)=O)OCc2cn(nn2)CCCC1=O | . | -0.6 | . | . | . | .
CN1CCN(Cc2ccc3ccccc3c2)CC1 | -1.3 | -6.1 | -30.6 | 1.5 | 3.3 | 3478
COn1c(-c2ccc(Cl)cc2)nc2ccc(Cl)cc21 | -1.6 | 3.6 | -0.7 | 0.8 | 0.4 | 23040*
Nc1ccn([C@@H]2O[C@H](C(=O)N[C@H](Cc3ccccc3)C(=O)N3CCN(CC(=O)N4CCCC4)CC3)[C@@H](O)[C@H]2O)c(=O)n1 | . | 13.1 | . | . | . | .
O=C(O)CSc1nc2c(c(=O)[nH]1)CCCC2 | -1.5 | -8.9 | -8.6 | -7.8 | -7.7 | 24867*
Cc1oc2c(c1C(=O)NCc1ccccc1)CCCC2 | -1.3 | -19.7 | -22.6 | 0.9 | -1.4 | 9873
O=C(c1ccc(F)cc1)C1CCN(C(=O)NCc2ccccc2)CC1 | -0.2 | -1.5 | -0.8 | -3.3 | -1.1 | 24106*
CCCC(=O)Nc1ccc(C(=O)NCC2CCCO2)cc1 (centres undefined) | 0.9 | -0.2 | -0.8 | -3.9 | -2.2 | 24245*
COc1cc(/C=C2/C(=O)NN(c3ccc(F)cc3)C2=O)cc(Cl)c1O | -8.7 | 6.2 | 11.8 | 3.8 | 0.9 | 4228
COC(=O)[C@@H](NC(=O)Nc1ccc(OC)cc1)C(C)C | -3.8 | -2.2 | -2.1 | 1.3 | -0.9 | 8405
NC(=O)COC(=O)CCCc1nc2ccccc2s1 | -2.4 | 7.5 | 0.7 | 1.8 | 2.3 | 21657*
Cc1ncoc1C(=O)Nc1cccc(Cl)c1 | 0.5 | . | -2.9 | 1.3 | -1.0 | 16565*
Nc1nnc(SCC(=O)Nc2ccc3c(c2)OCCO3)s1 | -13.8 | 0.7 | -4.1 | 0.8 | -1.9 | 17217*
CC1(C)CC(=O)C2=C(C1)NCN(Cc1ccccc1)C2 | -12.8 | 2.0 | -1.4 | -1.1 | -0.3 | 16534*
COC(=O)[C@H](CCSC)NC(=O)NCCc1ccc(F)cc1 | -2.4 | 14.0 | -2.2 | -3.0 | -0.6 | 23311*
CC1(C)Cc2nc3nc(SCC(=O)NCCc4ccccc4)n(-c4ccccc4)c(=O)c3cc2CO1 | -2.4 | -7.9 | 3.9 | 1.1 | 0.9 | 16362*
CC(COc1cccc(Cl)c1)CN1CCC(C(O)(c2ccccc2)c2ccccc2)CC1 (centres undefined) | . | 5.7 | . | . | . | .
CC1=NNC(=O)C1CCC(=O)N/N=C/c1ccccc1 (centres undefined) | 0.8 | -9.3 | 5.3 | 7.6 | 0.3 | 5999
O=C(CSc1nnc(COc2ccc(Cl)cc2)n1Cc1ccco1)Nc1ccc2c(c1)OCO2 | . | 2.3 | . | . | . | .

High-throughput results as filed in PubChem.
